According to PubChem BioAssay (NCATS):
Records with an inconclusive call do not appear. Calls of active or inactive are those of the source. Calls follow the shape of the dose curve; as a rule, active = well fitted curve in the direction sought with a large enough effect; inconclusive = small, poorly fitted or top-dose-only effect, or another doubt; inactive = no such curve, though single readings can be large; an effect the other way counts as inactive or inconclusive.

Tests used:
NIH3T3 [1] = experiment: Cytotoxic Profiling of Annotated Libraries Using Quantitative High-Throughput Screening (AID 1296008); conditions: Five cell lines viability, CellTiter-Glo ATP luminescence, 48-72 h; max response: stronger effect = lower value; also: nearly all actives have a fitted effect of over 60% in size
Outline: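 Cells exposed to compounds for 48 or 72 hr at 37 degrees Celsius. Viability read as ATP-coupled luminescence with CellTiter-Glo after 10 min at room temperature.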

MCC-13 = experiment: qHTS assay to identify novel small-molecules to repurpose for Merkel cell carcinoma treatment (AID 1296009); conditions: MCC and control cell lines, CellTiter-Glo viability, 72 h; series mostly up to 46 µM; also: nearly all actives have a fitted effect of over 60% in size
Outline: (§1)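 CellTiter-Glo luminescence after 72 hr compound exposure at 37 degree celsius gave cell viability. Libraries NPC and MIPE were run as 8- and 11-point dose responses; RLUs normalized to DMSO (negative) and no-cell (cytotoxicity) controls.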

MCC-26 = experiment: as above; conditions: MCC and control cell lines, CellTiter-Glo viability, 72 h; series mostly up to 46 µM
Outline: as §1

MKL-1 = experiment: as above; conditions: MCC and control cell lines, CellTiter-Glo viability, 72 h; series mostly up to 46 µM
Outline: as §1

MKL-2 = experiment: as above; conditions: MCC and control cell lines, CellTiter-Glo viability, 72 h; series mostly up to 46 µM
Outline: as §1

NIH3T3 [2] = experiment: as above; conditions: MCC and control cell lines, CellTiter-Glo viability, 72 h; at 44.8 µM (top of the series) unless noted
Outline: as §1

UISO = experiment: as above; conditions: MCC and control cell lines, CellTiter-Glo viability, 72 h; series mostly up to 46 µM
Outline: as §1

WaGa = experiment: as above; conditions: MCC and control cell lines, CellTiter-Glo viability, 72 h; series mostly up to 46 µM
Outline: as §1

C33A = experiment: Primary qHTS to identify gynecologic anti-cancer compounds using libraries of approved drugs and bioactive compounds (AID 1345084); conditions: Gynecologic cancer cell panel viability, ATPlite luminescence, 48 h; series mostly up to 57.5 µM; also: nearly all actives have a fitted effect of over 55% in size
Outline: (§2)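 48 h compound exposure at 37 C, 5% CO2; five-point qHTS. ATPlite luminescence readout of cell ATP.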

CAOV3 = experiment: as above; conditions: Gynecologic cancer cell panel viability, ATPlite luminescence, 48 h; series mostly up to 57.5 µM
Outline: as §2

CASKI = experiment: as above; conditions: Gynecologic cancer cell panel viability, ATPlite luminescence, 48 h; series mostly up to 57.5 µM
Outline: as §2

Es-2 = experiment: as above; conditions: Gynecologic cancer cell panel viability, ATPlite luminescence, 48 h; series mostly up to 57.5 µM
Outline: as §2

HeLa = experiment: as above; conditions: Gynecologic cancer cell panel viability, ATPlite luminescence, 48 h; series mostly up to 57.5 µM
Outline: as §2

Hek293T [3] = experiment: as above; conditions: Gynecologic cancer cell panel viability, ATPlite luminescence, 48 h, control line for the selectivity index; series mostly up to 57.5 µM
Outline: as §2

JEG-3 = experiment: as above; conditions: Gynecologic cancer cell panel viability, ATPlite luminescence, 48 h; series mostly up to 57.5 µM
Outline: as §2

OV90 = experiment: as above; conditions: Gynecologic cancer cell panel viability, ATPlite luminescence, 48 h; series mostly up to 57.5 µM
Outline: as §2

PA-1 = experiment: as above; conditions: Gynecologic cancer cell panel viability, ATPlite luminescence, 48 h; series mostly up to 57.5 µM
Outline: as §2

SKOV3 = experiment: as above; conditions: Gynecologic cancer cell panel viability, ATPlite luminescence, 48 h; series mostly up to 57.5 µM
Outline: as §2

HEK293T [4] = experiment: qHTS assay to identify novel small-molecules to repurpose for Merkel cell carcinoma treatment (AID 1296009); conditions: MCC and control cell lines, CellTiter-Glo viability, 72 h; at 44.8 µM (top of the series) unless noted; also: nearly all actives have a fitted effect of over 60% in size
Outline: as §1
% is scaled to controls: 0 for no effect and ±100 for the full control effect.

CCOC(=O)Oc1ccc(CCNC(=O)[C@H](CCSC)NC(C)=O)cc1OC(=O)OCC
inactive: outcome (NIH3T3 [1]) | Potency (MCC-13) | Potency (MCC-26) | Potency (MKL-1) | Potency (MKL-2) | outcome (NIH3T3 [2]) | Potency (UISO) | Potency (WaGa) | Potency (C33A) | Potency (CAOV3) | Potency (CASKI) | Potency (Es-2) | Potency (HeLa) | Potency (Hek293T [3]) | Potency (JEG-3) | Potency (OV90) | Potency (PA-1) | Potency (SKOV3)

COc1ccccc1OCC1CNC(=O)O1 (stereo not given)
inactive: outcome (NIH3T3 [1]) | Potency (MCC-13) | Potency (MCC-26) | Potency (MKL-1) | Potency (MKL-2) | outcome (NIH3T3 [2]) | Potency (UISO) | Potency (WaGa) | Potency (C33A) | Potency (CAOV3) | Potency (CASKI) | Potency (Es-2) | Potency (HeLa) | Potency (Hek293T [3]) | Potency (JEG-3) | Potency (OV90) | Potency (PA-1)

OCCCc1ccccc1
inactive: outcome (NIH3T3 [1]) | Potency (MCC-13) | Potency (MCC-26) | Potency (MKL-1) | Potency (MKL-2) | outcome (NIH3T3 [2]) | Potency (UISO) | Potency (WaGa) | Potency (C33A) | Potency (CAOV3) | Potency (CASKI) | Potency (Es-2) | Potency (HeLa) | Potency (Hek293T [3]) | Potency (JEG-3) | Potency (OV90) | Potency (PA-1) | Potency (SKOV3)

CCCCOC(=O)CCCCCCCCC(=O)OCCCC
inactive: outcome (NIH3T3 [1]) | Potency (MCC-13) | Potency (MCC-26) | Potency (MKL-1) | Potency (MKL-2) | outcome (NIH3T3 [2]) | Potency (UISO) | Potency (WaGa) | Potency (C33A) | Potency (CAOV3) | Potency (CASKI) | Potency (Es-2) | Potency (HeLa) | Potency (Hek293T [3]) | Potency (JEG-3) | Potency (OV90) | Potency (PA-1) | Potency (SKOV3)

Cc1cc(=O)oc2cc(O[C@@H]3SC[C@@H](O)[C@H](O)[C@H]3O)ccc12
inactive: outcome (NIH3T3 [1]) | Potency (MCC-13) | Potency (MCC-26) | Potency (MKL-1) | Potency (MKL-2) | outcome (NIH3T3 [2]) | Potency (UISO) | Potency (WaGa) | Potency (C33A) | Potency (CAOV3) | Potency (CASKI) | Potency (Es-2) | Potency (HeLa) | Potency (Hek293T [3]) | Potency (JEG-3) | Potency (OV90) | Potency (PA-1)

O=P(O)(O)OCC(O)CO (stereo not given)
inactive: outcome (NIH3T3 [1]) | Potency (MCC-13) | Potency (MCC-26) | Potency (MKL-1) | Potency (MKL-2) | outcome (NIH3T3 [2]) | Potency (UISO) | Potency (WaGa) | Potency (C33A) | Potency (CAOV3) | Potency (CASKI) | Potency (Es-2) | Potency (HeLa) | Potency (Hek293T [3]) | Potency (JEG-3) | Potency (OV90) | Potency (PA-1) | Potency (SKOV3)

CSCC[C@H](NC(=O)[C@H](Cc1c[nH]c2ccccc12)NC(=O)CCNC(=O)OC(C)(C)C)C(=O)N[C@@H](CC(=O)O)C(=O)N[C@@H](Cc1ccccc1)C(N)=O
inactive: outcome (NIH3T3 [1]) | Potency (MCC-13) | Potency (MCC-26) | Potency (MKL-1) | Potency (MKL-2) | outcome (NIH3T3 [2]) | Potency (UISO) | Potency (WaGa) | Potency (C33A) | Potency (CAOV3) | Potency (CASKI) | Potency (Es-2) | Potency (HeLa) | Potency (Hek293T [3]) | Potency (JEG-3) | Potency (OV90) | Potency (PA-1) | Potency (SKOV3)

CCN1CCN(c2cc(-c3ccc(F)cc3)c3c(n2)CCCCCC3)CC1
inactive: outcome (NIH3T3 [1]) | Potency (MCC-13) | Potency (MCC-26) | Potency (MKL-1) | Potency (MKL-2) | outcome (NIH3T3 [2]) inactive [at 17.4 µM] | Potency (UISO) | Potency (WaGa) | Potency (C33A) | Potency (CAOV3) | Potency (CASKI) | Potency (Es-2) | Potency (HeLa) | Potency (Hek293T [3]) | Potency (JEG-3) | Potency (OV90) | Potency (PA-1) | Potency (SKOV3)

CCOC(=O)C(=O)CCCCCCl
inactive: outcome (NIH3T3 [1]) | Potency (MCC-13) | Potency (MCC-26) | Potency (MKL-1) | Potency (MKL-2) | outcome (NIH3T3 [2]) | Potency (UISO) | Potency (WaGa) | Potency (C33A) | Potency (CAOV3) | Potency (CASKI) | Potency (Es-2) | Potency (HeLa) | Potency (Hek293T [3]) | Potency (JEG-3) | Potency (OV90) | Potency (PA-1) | Potency (SKOV3)

Cn1c(=O)c2c(ncn2CC(=O)O)n(C)c1=O
inactive: outcome (NIH3T3 [1]) | Potency (MCC-13) | Potency (MCC-26) | Potency (MKL-1) | Potency (MKL-2) | outcome (NIH3T3 [2]) | Potency (UISO) | Potency (WaGa) | Potency (C33A) | Potency (CAOV3) | Potency (CASKI) | Potency (Es-2) | Potency (HeLa) | Potency (Hek293T [3]) | Potency (JEG-3) | Potency (OV90) | Potency (PA-1)

CC(=O)OC[C@H]1O[C@@H](OC(C)=O)[C@H](OC(C)=O)[C@@H]1OC(C)=O
inactive: outcome (NIH3T3 [1]) | Potency (MCC-13) | Potency (MCC-26) | Potency (MKL-1) | Potency (MKL-2) | outcome (NIH3T3 [2]) | Potency (UISO) | Potency (WaGa) | Potency (C33A) | Potency (CAOV3) | Potency (CASKI) | Potency (Es-2) | Potency (HeLa) | Potency (Hek293T [3]) | Potency (JEG-3) | Potency (OV90) | Potency (PA-1) | Potency (SKOV3)

OCc1cccnc1
inactive: outcome (NIH3T3 [1]) | Potency (MCC-13) | Potency (MCC-26) | Potency (MKL-1) | Potency (MKL-2) | outcome (NIH3T3 [2]) | Potency (UISO) | Potency (WaGa) | Potency (C33A) | Potency (CAOV3) | Potency (CASKI) | Potency (Es-2) | Potency (HeLa) | Potency (Hek293T [3]) | Potency (JEG-3) | Potency (OV90) | Potency (PA-1) | Potency (SKOV3)

Cc1ccccc1N1CCN(CCc2nnc3n2CCCC3)CC1
inactive: max response (NIH3T3 [1]) 4.77% | outcome (HEK293T [4]) | Potency (MCC-13) | Potency (MCC-26) | Potency (MKL-1) | Potency (MKL-2) | Potency (UISO) | Potency (WaGa) | Potency (C33A) | Potency (CAOV3) | Potency (CASKI) | Potency (Es-2) | Potency (HeLa) | Potency (Hek293T [3]) | Potency (JEG-3) | Potency (OV90) | Potency (PA-1) | Potency (SKOV3)

CC(=O)OCC[N+](C)(C)C
inactive: max response (NIH3T3 [1]) 3.81% | outcome (HEK293T [4]) | Potency (MCC-13) | Potency (MCC-26) | Potency (MKL-1) | Potency (UISO) | Potency (C33A) | Potency (CAOV3) | Potency (CASKI) | Potency (Es-2) | Potency (HeLa) | Potency (Hek293T [3]) | Potency (JEG-3) | Potency (OV90) | Potency (PA-1) | Potency (SKOV3)

CN1C(CSCC(F)(F)F)Nc2cc(Cl)c(S(N)(=O)=O)cc2S1(=O)=O (stereo not given)
inactive: outcome (NIH3T3 [1]) | Potency (MCC-13) | Potency (MCC-26) | Potency (MKL-1) | Potency (MKL-2) | outcome (NIH3T3 [2]) | Potency (UISO) | Potency (WaGa) | Potency (C33A) | Potency (CAOV3) | Potency (CASKI) | Potency (Es-2) | Potency (HeLa) | Potency (Hek293T [3]) | Potency (JEG-3) | Potency (OV90) | Potency (PA-1) | Potency (SKOV3)
